The source of these data is PubChem BioAssay (NCI).

Among the test systems are SK-MEL-2 melanoma; SN12C renal; UO-31 renal; TK-10 renal; ACHN renal; CAKI-1 renal; A498 renal; CCRF-CEM leukemia; MOLT-4 leukemia; RPMI-8226 leukemia; OVCAR-8 ovarian; OVCAR-5 ovarian; OVCAR-4 ovarian; SK-OV-3 ovarian; IGROV1 ovarian; OVCAR-3 ovarian; HS 578T breast; NCI/ADR-RES ovarian; SR leukemia; EKVX NSCLC.
Common to all, as to assay: NCI-60 one-dose screen, 48 h (100 = growth as untreated, 0 = no growth, -100 = all killed)
What all share (details): 10 µM unless noted

The panel holds about 83,000 compounds, 20% with a hit somewhere; the sample as a whole holds those more often.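 How to read the values: 0–100, growth inhibition (40 = 60% inhibited); 0, no net growth; -100 to 0, cell death (-40 = 40% of starting cells died; -100 = all dead).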 Values without a mark were called inactive. The source made the active and inactive calls. Rule for the calls: active = growth percent below 10; inactive = the rest.

Regarding `BrCCCc1n(Cc2ccc3ccccc3c2)c2ccccc2[n+]1Cc1ccc2ccccc2c1`, the growth with SK-MEL-2 melanoma was -50.8% (active); in the experiment on SN12C renal, -92.8% (active); with UO-31 renal, 52.8%; in the experiment with TK-10 renal, -85.7% (active); in the experiment on ACHN renal, 5.29% (active); with CAKI-1 renal it was -90.7% (active). The growth was -32.5% (active) in the experiment on A498 renal; -41.6% (active) in the experiment with CCRF-CEM leukemia; -35.9% (active) with MOLT-4 leukemia; -58.8% (active) with RPMI-8226 leukemia; -69.2% (active) with OVCAR-8 ovarian; -4.99% (active) in the experiment with OVCAR-5 ovarian. The growth was -24.7% (active) with OVCAR-4 ovarian; -38.2% (active) in the experiment with SK-OV-3 ovarian; -71.9% (active) in the experiment with IGROV1 ovarian; -71.5% (active) with OVCAR-3 ovarian; -48.2% (active) with HS 578T breast; 58.3% with NCI/ADR-RES ovarian.
Take `COc1ccc(-c2c(C(=O)NS(C)(=O)=O)n(Cc3cccc(C(F)(F)F)c3)c3ccccc23)cc1`: the growth in the experiment on SK-MEL-2 melanoma is 101%; in the experiment with SN12C renal, 85.2%; with UO-31 renal, 73%; with TK-10 renal, 105%; in the experiment on ACHN renal, 91.8%; in the experiment with CAKI-1 renal, 80.1%. Besides, the growth with A498 renal was 80.1%; with CCRF-CEM leukemia, 75.5%; with MOLT-4 leukemia it was 90.3%; in the experiment on RPMI-8226 leukemia, 81.2%; with OVCAR-8 ovarian, 82.1%; in the experiment with OVCAR-5 ovarian, 106%. The growth with OVCAR-4 ovarian was 96.1%; in the experiment with SK-OV-3 ovarian it was 97.2%; with IGROV1 ovarian, 90.7%; in the experiment on OVCAR-3 ovarian, 88.5%; in the experiment with HS 578T breast, 86.5%; in the experiment on NCI/ADR-RES ovarian, 94.4%.
For `O=C(N/N=C/[C@H](O)[C@@H](O)[C@@H](O)[C@H](O)CO)c1ccc(NC(=O)c2cccnc2)cc1`, the growth is 109% in the experiment on SK-MEL-2 melanoma; 99.4% with SN12C renal; 92.5% in the experiment on UO-31 renal; 106% with TK-10 renal; 103% with ACHN renal; 101% with CAKI-1 renal. Moreover, the growth in the experiment on A498 renal was 107%; in the experiment on CCRF-CEM leukemia, 103%; in the experiment with MOLT-4 leukemia, 114%; in the experiment on SR leukemia it was 103%; with OVCAR-8 ovarian, 105%; with OVCAR-5 ovarian, 106%. The growth was 102% with OVCAR-4 ovarian; 108% in the experiment on SK-OV-3 ovarian; 110% in the experiment with IGROV1 ovarian; 120% with OVCAR-3 ovarian; 108% in the experiment with HS 578T breast; 106% in the experiment on NCI/ADR-RES ovarian.
`Fc1cc2c(cc1Cl)N(c1ncnc3ccc(-c4cnc5cnccn45)cc13)CC2`: the growth is 102% with SK-MEL-2 melanoma; 79.3% in the experiment with SN12C renal; 42.1% in the experiment on UO-31 renal; 96.9% in the experiment with TK-10 renal; 60.4% in the experiment on ACHN renal; 62.8% in the experiment on CAKI-1 renal. For the same compound, the growth in the experiment on A498 renal was 45.6%; with CCRF-CEM leukemia it was 108%; in the experiment with MOLT-4 leukemia it was 98.9%; in the experiment on RPMI-8226 leukemia, 95.2%; in the experiment on OVCAR-8 ovarian, 91.4%; in the experiment with OVCAR-5 ovarian it was 74.4%. In addition, the growth in the experiment with OVCAR-4 ovarian was 94.8%; with SK-OV-3 ovarian, 94.2%; in the experiment with IGROV1 ovarian, 48.2%; in the experiment on OVCAR-3 ovarian it was 87.4%; in the experiment with HS 578T breast it was 93.4%; in the experiment with NCI/ADR-RES ovarian it was 86.8%.
As to `Cc1cccc2c3c(sc12)C(c1ccc(Cl)cc1)C(C#N)=C(/N=C/c1ccc(Cl)cc1)O3` (stereo not given), the growth with SK-MEL-2 melanoma was 43%; in the experiment with SN12C renal, 27.3%; in the experiment with UO-31 renal, 37.9%; in the experiment with TK-10 renal, 74.8%; in the experiment on ACHN renal, 25.9%; with CAKI-1 renal, 5.67% (active). For the same compound, the growth was -4.07% (active) with A498 renal; 5.88% (active) in the experiment with CCRF-CEM leukemia; 14.2% with MOLT-4 leukemia; 24.1% in the experiment with SR leukemia; 25% in the experiment with OVCAR-8 ovarian; 24.6% in the experiment with OVCAR-5 ovarian. Further, the growth is 52.9% in the experiment on OVCAR-4 ovarian; 59% with SK-OV-3 ovarian; 21.9% in the experiment on IGROV1 ovarian; -2.5% (active) in the experiment on OVCAR-3 ovarian; 14.3% with HS 578T breast; 9.29% (active) with NCI/ADR-RES ovarian.
On to `N#Cc1c(-c2ccc(Cl)cc2)nc2c(c(-c3ccccc3)nn2-c2ccccc2)c1-c1ccc(O)cc1`, for which the growth was 74.5% in the experiment with SK-MEL-2 melanoma; 67.8% in the experiment with EKVX NSCLC; -18.4% (active) with SN12C renal; 30.5% in the experiment with UO-31 renal; 17.2% with TK-10 renal; 56% with ACHN renal. For the same compound, the growth is 40.2% in the experiment with CAKI-1 renal; 79.3% with A498 renal; 27% with CCRF-CEM leukemia; 24.3% in the experiment on MOLT-4 leukemia; 17.9% in the experiment on RPMI-8226 leukemia; 49.9% in the experiment with OVCAR-8 ovarian. Further, the growth in the experiment with OVCAR-5 ovarian is 84%; in the experiment on IGROV1 ovarian, 69.8%; in the experiment with OVCAR-3 ovarian, 48.3%; in the experiment with HS 578T breast, 26.5%; in the experiment with NCI/ADR-RES ovarian, 57.9%.
As to `Cc1cccc2c1S/C(=C/c1ccc([N+](=O)[O-])cc1)C2=O`, the growth is 103% in the experiment with SK-MEL-2 melanoma; 98.8% in the experiment with SN12C renal; 80.4% in the experiment with UO-31 renal; 166% with TK-10 renal; 102% with ACHN renal; 90.6% in the experiment with CAKI-1 renal. In addition, the growth in the experiment with A498 renal is 59.8%; in the experiment on CCRF-CEM leukemia it was 101%; in the experiment with MOLT-4 leukemia, 94.5%; with SR leukemia, 86.8%; in the experiment on OVCAR-8 ovarian, 105%; with OVCAR-5 ovarian, 41.3%. Moreover, the growth is 112% in the experiment on OVCAR-4 ovarian; 88.2% in the experiment with SK-OV-3 ovarian; 82.7% in the experiment with IGROV1 ovarian; 105% with OVCAR-3 ovarian; 99.7% in the experiment on HS 578T breast; 110% in the experiment with NCI/ADR-RES ovarian.
As to `CCOC(=O)CC1C(COC(=O)NC)OC(n2cnc3c(NC(=O)Nc4ccccc4)ncnc32)C1O[Si](C)(C)C(C)(C)C` (stereo not given), the growth in the experiment with SK-MEL-2 melanoma is 60%; in the experiment on SN12C renal, 34.8%; with UO-31 renal, 41.9%; in the experiment with TK-10 renal, 87.7%; in the experiment with ACHN renal, 25.8%; in the experiment on CAKI-1 renal it was 60.8%. Besides, the growth with A498 renal was 77.4%; in the experiment on CCRF-CEM leukemia it was 57.4%; in the experiment with MOLT-4 leukemia, 34.3%; with RPMI-8226 leukemia, 39.7%; in the experiment on OVCAR-8 ovarian, 74%; in the experiment on OVCAR-5 ovarian, 94.2%. Moreover, the growth is 41.6% in the experiment on OVCAR-4 ovarian; 49.1% in the experiment on IGROV1 ovarian; 51.1% in the experiment on OVCAR-3 ovarian; 57.1% with HS 578T breast; 48.1% in the experiment with NCI/ADR-RES ovarian.
For `Cc1nc2ccccc2n1-c1ncnc2c1CC(C)c1ccccc1N2C` (stereo not given), the growth was 78.3% in the experiment on SK-MEL-2 melanoma; 87.8% in the experiment with SN12C renal; 71.3% in the experiment with UO-31 renal; 97.4% with TK-10 renal; 93.2% in the experiment with ACHN renal; 79.9% in the experiment with CAKI-1 renal. Besides, the growth with A498 renal is 70.4%; with CCRF-CEM leukemia, 76.3%; with MOLT-4 leukemia, 60.3%; with SR leukemia, 19.7%; in the experiment on OVCAR-8 ovarian, 85%; with OVCAR-5 ovarian, 101%. For the same compound, the growth is 92.4% in the experiment with OVCAR-4 ovarian; 85.9% with SK-OV-3 ovarian; 94.6% with OVCAR-3 ovarian; 82.5% in the experiment with HS 578T breast; 67.8% in the experiment with NCI/ADR-RES ovarian.
`Nc1nc(-c2cccc3ccccc23)cc2ccccc12`: the growth is 27.7% with SK-MEL-2 melanoma; 35.8% with SN12C renal; 19.6% with UO-31 renal; 55.8% in the experiment with TK-10 renal; 36.6% with ACHN renal; 15.6% with CAKI-1 renal. Besides, the growth was -19.8% (active) with A498 renal; 29% in the experiment with CCRF-CEM leukemia; -3.33% (active) in the experiment on MOLT-4 leukemia; 4.38% (active) in the experiment on RPMI-8226 leukemia; 17.9% in the experiment on OVCAR-8 ovarian; 20.9% with OVCAR-5 ovarian. Besides, the growth in the experiment on OVCAR-4 ovarian was 61.4%; in the experiment on SK-OV-3 ovarian, 8.91% (active); in the experiment with IGROV1 ovarian it was -48.5% (active); with OVCAR-3 ovarian, -32.2% (active); with HS 578T breast it was -4.65% (active); in the experiment on NCI/ADR-RES ovarian, 2.9% (active).
Take `Fc1cc(-c2nnc3sc(-c4ccc(Cl)cc4Cl)nn23)c(Cl)cc1Cl`: the growth was 94.7% in the experiment on SK-MEL-2 melanoma; 82.8% with SN12C renal; 73% in the experiment with UO-31 renal; 109% in the experiment with TK-10 renal; 73.7% with ACHN renal; 86.5% with CAKI-1 renal. For the same compound, the growth in the experiment with A498 renal was 109%; with CCRF-CEM leukemia, -78.6% (active); in the experiment with MOLT-4 leukemia, 134%; in the experiment with RPMI-8226 leukemia it was 84%; in the experiment with OVCAR-8 ovarian, 82.6%; in the experiment with OVCAR-5 ovarian, 96.6%. The growth with OVCAR-4 ovarian was 26.2%; with SK-OV-3 ovarian, 77.1%; in the experiment on IGROV1 ovarian, 86.1%; in the experiment on OVCAR-3 ovarian it was 99.4%; in the experiment on HS 578T breast, -14.7% (active); in the experiment with NCI/ADR-RES ovarian, 89.4%.
